Structures are written as SMILES. Compounds without any hit were thinned out: in the full panel of roughly 79,000, 15% have a hit. Unmarked numbers belong to inactive results. Calls of active or inactive are those of the source. No stated cut-off is given here; in the data, active means growth inhibition above about 70%; inactive means the rest.

Assay [1] in a line: NCI Yeast Anticancer Drug Screen. Data for the rad50 strain (AID 155).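 Further: 0% = growth of vehicle-only cultures of the same strain.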 The note with it: S. cerevisiae rad50 strain growth inhibition, stronger effect = higher value. The essentials:
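A DNA repair-deficient yeast mutant serves as the test organism; compound-induced growth inhibition is calculated against vehicle-treated cells.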

Assay [2] is described as follows: NCI Yeast Anticancer Drug Screen. Data for the mec2-1 strain (AID 157). The note with it: S. cerevisiae mec2-1 strain, stronger effect = higher value. The essentials:
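Each compound was tested on mec2-1 yeast, a strain altered in DNA damage repair or cell cycle control. Growth inhibition is reported relative to vehicle.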

A short description of assay [3]: NCI Yeast Anticancer Drug Screen. Data for the sgs1 mgt1 strain (AID 161).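 Further: 0% = growth of cultures given vehicle only.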 The note with it: S. cerevisiae sgs1 mgt1 strain, stronger effect = higher value. The essentials: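 Genetically altered yeast, compound exposure, growth inhibition relative to vehicle.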
The nature of assay [4]: NCI Yeast Anticancer Drug Screen. Data for the cln2 rad14 strain (AID 165).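 Further: 0% = growth equal to vehicle treated cultures.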 The note with it: S. cerevisiae cln2 rad14 strain, stronger effect = higher value. The essentials: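 Test compounds were added to cln2 rad14 yeast cultures; inhibition of growth was then determined by comparison with vehicle treatment.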
A short description of assay [5]: NCI Yeast Anticancer Drug Screen. Data for the bub3 strain (AID 167). The note with it: S. cerevisiae bub3 mutant strain, stronger effect = higher value. The method in brief: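 Inhibition values come from growth of compound-treated mutant yeast normalised to vehicle-treated controls.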
Assay [6] can be described thus: NCI Yeast Anticancer Drug Screen. Data for the mlh1 rad18 strain (AID 175). The conditions noted are these: S. cerevisiae mlh1 rad18 strain growth inhibition, stronger effect = higher value. The method in brief:
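Inhibition values reflect reduced growth of mutant yeast versus vehicle-treated controls following compound exposure; the mutations affect DNA damage repair.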

Setting [7] is: at 5.0 µM (retest, dose inferred, filed as 0.5).
Setting [8] is: at 50.0 µM (retest, dose inferred, filed as 5.0).

As for `C/C1=C\[C@@H](O)C(=O)/C=C/C=C\c2csc(n2)[C@@H](C)NC(=O)C[C@@]2(CC1)S(=O)SC(=O)[C@]2(C)O` (some centres not stated), the growth inhibition is 92% (active) in assay [1] (setting [7]); 98% (active) in assay [1] (setting [8]); 91.6% (active) in assay [1] (at 50.0 µM); 98% (active) in assay [2] (setting [7]); 99% (active) in assay [2] (setting [8]); 92.5% (active) in assay [2] (at 50.0 µM). The growth inhibition was 90% (active) in assay [3] (setting [7]); 98% (active) in assay [3] (setting [8]); 92.2% (active) in assay [3] (at 50.0 µM); 97% (active) in assay [4] (setting [7]); 98% (active) in assay [4] (setting [8]); 89.2% (active) in assay [4] (at 50.0 µM). For the same compound, the growth inhibition in assay [5] (setting [7]) was 94% (active); in assay [5] (setting [8]), 98% (active); in assay [5] (at 50.0 µM), 90.3% (active); in assay [6] (setting [7]) it was 96% (active); in assay [6] (setting [8]), 98% (active); in assay [6] (at 50.0 µM), 85% (active).
`C=C(C)C1(CCCC)C(=O)NC(=S)NC1=O`: the growth inhibition is 0% in assay [1] (setting [7]); 60% in assay [1] (setting [8]); 29.9% in assay [1] (at 50.0 µM); -18% in assay [2] (setting [7]); 49% in assay [2] (setting [8]); 11.8% in assay [2] (at 50.0 µM). Moreover, the growth inhibition in assay [3] (setting [7]) was -14%; in assay [3] (setting [8]) it was 61%; in assay [3] (at 50.0 µM), 34.8%; in assay [4] (setting [7]), -18%; in assay [4] (setting [8]) it was 51%; in assay [4] (at 50.0 µM), -28.1%. For the same compound, the growth inhibition in assay [5] (setting [7]) was -7%; in assay [5] (setting [8]), 45%; in assay [5] (at 50.0 µM), 39%; in assay [6] (setting [7]), -2%; in assay [6] (setting [8]) it was 85% (active); in assay [6] (at 50.0 µM), 40%.
Turning to `CCOP(=O)(OCC)/C(C#N)=C/c1cccc(C)c1`, the growth inhibition in assay [1] (setting [7]) is 4%; in assay [1] (setting [8]) it was 53%; in assay [1] (at 50.0 µM), 71.4% (active); in assay [2] (setting [7]), -14%; in assay [2] (setting [8]) it was 28%; in assay [2] (at 50.0 µM) it was 58.3%. For the same compound, the growth inhibition is -18% in assay [3] (setting [7]); 42% in assay [3] (setting [8]); 65.8% in assay [3] (at 50.0 µM); -17% in assay [4] (setting [7]); 9% in assay [4] (setting [8]); 35% in assay [4] (at 50.0 µM). The growth inhibition was -8% in assay [5] (setting [7]); 52% in assay [5] (setting [8]); 52.1% in assay [5] (at 50.0 µM); -37% in assay [6] (setting [7]); 56% in assay [6] (setting [8]); 66.3% in assay [6] (at 50.0 µM).
As to `CC/C(=C(/CC)c1ccc(OP(N)(=O)N(CCCl)CCCl)cc1)c1ccc(OP(N)(=O)N(CCCl)CCCl)cc1` (configuration not stated), the growth inhibition in assay [1] (setting [7]) is 18%; in assay [1] (setting [8]) it was 33%; in assay [1] (at 50.0 µM), 17.1%; in assay [2] (setting [7]) it was -5%; in assay [2] (setting [8]), 26%; in assay [2] (at 50.0 µM), 5.6%. The growth inhibition in assay [3] (setting [7]) is 2%; in assay [3] (setting [8]), 42%; in assay [3] (at 50.0 µM) it was 34.7%; in assay [4] (setting [7]), 3%; in assay [4] (setting [8]), 31%; in assay [4] (at 50.0 µM), -9.95%. Further, the growth inhibition in assay [5] (setting [7]) is 29%; in assay [5] (setting [8]) it was 34%; in assay [5] (at 50.0 µM), 0.1%; in assay [6] (setting [7]), 26%; in assay [6] (setting [8]), 51%; in assay [6] (at 50.0 µM), 66.8%.
As for `C1CC[CH]([Sn]([CH]2CCCCC2)[CH]2CCCCC2)CC1.C1CC[CH]([Sn]([CH]2CCCCC2)[CH]2CCCCC2)CC1`, the growth inhibition in assay [1] (setting [7]) was 2%; in assay [1] (setting [8]) it was 34%; in assay [1] (at 50.0 µM), 31.5%; in assay [2] (setting [7]), 0%; in assay [2] (setting [8]), 34%; in assay [2] (at 50.0 µM), 63.3%. The growth inhibition in assay [3] (setting [7]) is 4%; in assay [3] (setting [8]), 17%; in assay [3] (at 50.0 µM), 75.7% (active); in assay [4] (setting [7]), 3%; in assay [4] (setting [8]), -9%; in assay [4] (at 50.0 µM), -30.2%. The growth inhibition in assay [5] (setting [7]) is 3%; in assay [5] (setting [8]), -2%; in assay [5] (at 50.0 µM), 9.5%; in assay [6] (setting [7]) it was 0%; in assay [6] (setting [8]), 4%; in assay [6] (at 50.0 µM), 87.9% (active).
In the case of `c1ccc2c3ccn4cc5c(cc4c-3nc2c1)CCCC5`, the growth inhibition is 10% in assay [1] (setting [7]); 97% (active) in assay [1] (setting [8]); 86.9% (active) in assay [1] (at 50.0 µM); 23% in assay [2] (setting [7]); 98% (active) in assay [2] (setting [8]); 86.6% (active) in assay [2] (at 50.0 µM). Also, the growth inhibition in assay [3] (setting [7]) was 22%; in assay [3] (setting [8]), 98% (active); in assay [3] (at 50.0 µM), 86.2% (active); in assay [4] (setting [7]), 6%; in assay [4] (setting [8]) it was 96% (active); in assay [4] (at 50.0 µM), 73.2% (active). The growth inhibition was 1% in assay [5] (setting [7]); 97% (active) in assay [5] (setting [8]); 87% (active) in assay [5] (at 50.0 µM); 26% in assay [6] (setting [7]); 98% (active) in assay [6] (setting [8]); 85.2% (active) in assay [6] (at 50.0 µM).
As to `FC(F)(F)c1cccc(CCl)c1`, the growth inhibition in assay [1] (setting [7]) is -1%; in assay [1] (setting [8]) it was 3%; in assay [1] (at 50.0 µM), 24.8%; in assay [2] (setting [7]) it was 0%; in assay [2] (setting [8]), 1%; in assay [2] (at 50.0 µM), -5.7%. Besides, the growth inhibition was -1% in assay [3] (setting [7]); 1% in assay [3] (setting [8]); -17.4% in assay [3] (at 50.0 µM); -5% in assay [4] (setting [7]); -6% in assay [4] (setting [8]); -20.2% in assay [4] (at 50.0 µM). The growth inhibition in assay [5] (setting [7]) is -3%; in assay [5] (setting [8]), 7%; in assay [5] (at 50.0 µM), -8.25%; in assay [6] (setting [7]) it was -2%; in assay [6] (setting [8]), 4%; in assay [6] (at 50.0 µM), 38.5%.
Take `CC12CCC3C(CCC4CC(N5CCCCC5)=CCC43C)C1CCC2O` (configuration not stated): the growth inhibition was -3% in assay [1] (setting [7]); 98% (active) in assay [1] (setting [8]); 48.5% in assay [1] (at 50.0 µM); -12% in assay [2] (setting [7]); 97% (active) in assay [2] (setting [8]); 89.4% (active) in assay [2] (at 50.0 µM). Besides, the growth inhibition was 5% in assay [3] (setting [7]); 99% (active) in assay [3] (setting [8]); 47.1% in assay [3] (at 50.0 µM); 5% in assay [4] (setting [7]); 98% (active) in assay [4] (setting [8]); 73% (active) in assay [4] (at 50.0 µM). Moreover, the growth inhibition in assay [5] (setting [7]) was -8%; in assay [5] (setting [8]) it was 98% (active); in assay [5] (at 50.0 µM), 84.5% (active); in assay [6] (setting [7]), -3%; in assay [6] (setting [8]), 98% (active); in assay [6] (at 50.0 µM), 98.5% (active).
Turning to `O=S(=O)(F)c1ccc(Cl)cc1C[P+](c1ccccc1)(c1ccccc1)c1ccccc1`, the growth inhibition in assay [1] (setting [7]) is 20%; in assay [1] (setting [8]) it was 77% (active); in assay [1] (at 50.0 µM) it was 45.9%; in assay [2] (setting [7]), 22%; in assay [2] (setting [8]), 82% (active); in assay [2] (at 50.0 µM), 19.9%. Further, the growth inhibition in assay [3] (setting [7]) was 13%; in assay [3] (setting [8]), 76% (active); in assay [3] (at 50.0 µM), 53.5%; in assay [4] (setting [7]), 0%; in assay [4] (setting [8]), 54%; in assay [4] (at 50.0 µM) it was 11.1%. In addition, the growth inhibition in assay [5] (setting [7]) was 12%; in assay [5] (setting [8]), 82% (active); in assay [5] (at 50.0 µM), 38.2%; in assay [6] (setting [7]), 20%; in assay [6] (setting [8]), 86% (active); in assay [6] (at 50.0 µM), 69%.
